Results from PubChem BioAssay.
Unmarked numbers belong to inactive results. For some of these results: Results with a measured potency or affinity are listed apart. Active and inactive are the calls of the source. Unless noted, how the calls were made is not given here.

What was measured:
[1] = antimalarial activity against Dd2 strain (AID 2302;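 active means growth inhibition above 50% at the single 2 µM test dose, taken to imply half-maximal potency below 2 µM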;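 further: 0% = DMSO untreated growth and 100% = chloroquine plus artemisinin killed control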); conditions: P. falciparum Dd2 in RBCs, LDH growth readout, 72 h; at 2 µM; stronger effect = higher value
[2] = HepG2 cytotoxicity, primary screen, cytotoxicity control for P. falciparum antimalarial project, cell-based, ATP luminescence (AID 2303;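 active means inhibition above 50%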;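 further: 0% = DMSO wells and 100% = digitonin-killed cells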); conditions: HepG2 viability, 24-48 h, at 10 µM, stronger effect = higher value
[3] = target: L-lactate dehydrogenase (Plasmodium falciparum (isolate CDC / Honduras)) (UniProt Q27743); test: PfLDH activity inhibition – cell lysate, 3D7 strain, counter-screen for P. falciparum growth inhibition project (AID 2304);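 further: 0% = vehicle and 100% = reference inhibitor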; conditions: P. falciparum 3D7 crude extract, LDH APAD/NBT absorbance; at 2 µM; stronger effect = higher value
[4] = inhibition of 3D7 malaria parasite growth – strain 3D7 (AID 2306);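 further: 0% = DMSO wells and 100% = chloroquine plus artemisinin control wells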; conditions: P. falciparum 3D7 erythrocytic growth, LDH absorbance, 72 h; at 2 µM; stronger effect = higher value
[5] = target: Calcium-dependent protein kinase 1 (Plasmodium falciparum (isolate 3D7)) (UniProt P62344); test: PfCDPK1 kinase inhibitors, biochemical, TCAMS library (AID 1159585; cut-off not given, nearly all actives have IC50 up to about 0.98 µM;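 further: inhibitors leave more ATP so luminescence rises with inhibition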); conditions: recombinant PfCDPK1, Kinase-Glo ATP depletion luminescence
[6] = target: Plasmodium falciparum protein kinase 6 (PK6, PF3D7_1337100) (UniProt Q8IDW1); test: PfPK6 kinase inhibitors, biochemical, TCAMS library (AID 1159586); conditions: recombinant PfPK6, Kinase-Glo ATP depletion luminescence
[7] = target: Protein kinase 7 (PK7), Plasmodium falciparum 3D7 (PF3D7_0213400) (UniProt Q7YTF7); test: inhibition of Plasmodium PK7 catalytic activity – biochemical, TCAMS antimalarial set, Kinase-Glo luminescence (AID 1159587); conditions: recombinant PfPK7, Kinase-Glo ATP depletion luminescence
[8] = target: Calcium-dependent protein kinase 4 (Plasmodium falciparum (isolate 3D7)) (UniProt Q8IBS5); test: PfCDPK4 kinase inhibitors, biochemical, TCAMS library (AID 1159588; cut-off not given, nearly all actives have IC50 up to about 0.91 µM); conditions: recombinant PfCDPK4, Kinase-Glo ATP depletion luminescence
Calcium-dependent protein kinase 4 (Plasmodium falciparum (isolate 3D7)), sequence (Q8IBS5 whole entry, looked up): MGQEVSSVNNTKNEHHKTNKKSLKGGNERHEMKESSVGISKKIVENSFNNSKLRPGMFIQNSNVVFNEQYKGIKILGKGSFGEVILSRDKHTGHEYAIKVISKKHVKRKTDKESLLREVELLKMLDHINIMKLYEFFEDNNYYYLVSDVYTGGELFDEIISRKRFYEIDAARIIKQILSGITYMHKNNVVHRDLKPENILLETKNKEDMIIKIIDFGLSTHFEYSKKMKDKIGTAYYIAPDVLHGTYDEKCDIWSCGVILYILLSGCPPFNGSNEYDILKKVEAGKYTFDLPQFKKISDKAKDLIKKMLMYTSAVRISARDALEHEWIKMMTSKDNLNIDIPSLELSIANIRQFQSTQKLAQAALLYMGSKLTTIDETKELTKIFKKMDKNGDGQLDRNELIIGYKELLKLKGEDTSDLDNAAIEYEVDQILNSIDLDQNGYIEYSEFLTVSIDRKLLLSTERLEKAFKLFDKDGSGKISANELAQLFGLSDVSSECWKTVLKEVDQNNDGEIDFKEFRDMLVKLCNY

Calcium-dependent protein kinase 1 (Plasmodium falciparum (isolate 3D7)), sequence (P62344 whole entry, looked up): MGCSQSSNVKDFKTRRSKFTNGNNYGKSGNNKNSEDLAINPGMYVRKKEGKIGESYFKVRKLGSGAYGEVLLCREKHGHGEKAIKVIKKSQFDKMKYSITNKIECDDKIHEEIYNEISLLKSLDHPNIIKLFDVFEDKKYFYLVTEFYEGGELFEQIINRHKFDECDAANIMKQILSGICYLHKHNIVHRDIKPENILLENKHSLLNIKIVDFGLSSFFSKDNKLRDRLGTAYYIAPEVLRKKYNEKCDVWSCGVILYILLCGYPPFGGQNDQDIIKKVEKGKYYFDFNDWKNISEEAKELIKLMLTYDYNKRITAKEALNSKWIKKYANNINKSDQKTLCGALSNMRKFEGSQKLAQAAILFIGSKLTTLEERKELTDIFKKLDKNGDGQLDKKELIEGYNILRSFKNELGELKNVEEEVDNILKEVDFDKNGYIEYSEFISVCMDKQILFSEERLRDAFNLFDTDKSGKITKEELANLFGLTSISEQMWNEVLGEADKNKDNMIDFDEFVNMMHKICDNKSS
Plasmodium falciparum protein kinase 6 (PK6, PF3D7_1337100), sequence (Q8IDW1 1-305): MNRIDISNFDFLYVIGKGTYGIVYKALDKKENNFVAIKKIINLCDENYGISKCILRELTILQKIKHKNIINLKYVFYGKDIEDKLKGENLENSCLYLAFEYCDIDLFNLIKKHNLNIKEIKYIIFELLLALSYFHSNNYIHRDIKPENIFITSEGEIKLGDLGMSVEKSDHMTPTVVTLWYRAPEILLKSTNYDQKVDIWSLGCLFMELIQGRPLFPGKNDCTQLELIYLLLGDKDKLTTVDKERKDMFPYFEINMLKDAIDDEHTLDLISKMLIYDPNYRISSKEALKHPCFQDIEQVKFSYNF
Protein kinase 7 (PK7), Plasmodium falciparum 3D7 (PF3D7_0213400), sequence (Q7YTF7 1-343): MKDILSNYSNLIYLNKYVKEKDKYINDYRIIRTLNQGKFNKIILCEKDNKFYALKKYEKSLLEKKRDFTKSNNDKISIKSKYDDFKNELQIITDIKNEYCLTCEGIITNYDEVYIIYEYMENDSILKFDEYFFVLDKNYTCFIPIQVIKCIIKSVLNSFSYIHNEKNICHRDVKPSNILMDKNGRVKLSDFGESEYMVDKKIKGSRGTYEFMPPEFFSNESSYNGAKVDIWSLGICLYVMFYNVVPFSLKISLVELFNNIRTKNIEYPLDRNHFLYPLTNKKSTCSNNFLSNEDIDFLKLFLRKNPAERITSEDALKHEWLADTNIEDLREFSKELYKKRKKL
L-lactate dehydrogenase (Plasmodium falciparum (isolate CDC / Honduras)), sequence (Q27743 whole entry, looked up): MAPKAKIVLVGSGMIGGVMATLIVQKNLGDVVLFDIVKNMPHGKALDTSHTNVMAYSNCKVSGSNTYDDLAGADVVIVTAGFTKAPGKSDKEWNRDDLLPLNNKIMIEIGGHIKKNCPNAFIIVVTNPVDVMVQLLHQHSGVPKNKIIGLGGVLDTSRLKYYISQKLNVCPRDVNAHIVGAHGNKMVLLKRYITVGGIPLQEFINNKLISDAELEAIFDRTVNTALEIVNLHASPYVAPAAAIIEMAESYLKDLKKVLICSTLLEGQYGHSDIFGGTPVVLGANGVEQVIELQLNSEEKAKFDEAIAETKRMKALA

For `CCN(CC)CCCOC(=O)c1ccc2c(c1)-c1ccc(C(=O)OCCCN(CC)CC)c3cccc-2c13`, the growth inhibition [1] was 96% (active), the inhibition [2] was 22% and the inhibition [3] was -3%. For the same compound, the growth inhibition [4] was 98% (active), the outcome [5] was “inactive” and the outcome [6] was “inactive”. The outcome [7] was “inactive” and the outcome [8] was “inactive”.

For `CCn1cc(CN2CCCC(C(=O)Nc3ccc(-c4nc5ccccc5[nH]4)cc3)C2)c(C)n1` (stereo not given), the growth inhibition [1] was 28%, the inhibition [2] was 22% and the inhibition [3] was 2%. For the same compound, the growth inhibition [4] was 100% (active), the outcome [5] was “inactive” and the outcome [6] was “inactive”. For the same compound, the outcome [7] was “inactive” and the outcome [8] was “inactive”.

With `CS(=O)(=O)c1ccccc1CNC(=O)c1ccc(-c2ccc(-c3nc4ccc(C(F)(F)F)cc4[nH]3)s2)cc1` the growth inhibition [1] was 76% (active), the inhibition [2] was 90% (active) and the inhibition [3] was 9%. For the same compound, the growth inhibition [4] was 96% (active), the outcome [5] was “inactive” and the outcome [6] was “inactive”. For the same compound, the outcome [7] was “inactive” and the outcome [8] was “inactive”.

For `COc1cccc(CC(=O)N2CCC(n3c(C)nc4ccc(C)cc43)CC2)c1`, the growth inhibition [1] was 99% (active), the inhibition [2] was 1% and the inhibition [3] was -2%. The growth inhibition [4] was 100% (active), the outcome [5] was “inactive” and the outcome [6] was “inactive”. The outcome [7] was “inactive” and the outcome [8] was “inactive”.

For `Cc1ccc(NC(=O)Nc2ccc(S(=O)(=O)c3ccc(NC(=O)Nc4ccc(C)c(Cl)c4)cc3)cc2)cc1Cl`, the growth inhibition [1] was 42%, the inhibition [2] was 49% and the inhibition [3] was 4%. For the same compound, the growth inhibition [4] was 99% (active), the outcome [5] was “inactive” and the outcome [6] was “inactive”. For the same compound, the outcome [7] was “inactive” and the outcome [8] was “inactive”.

With `O=S1(=O)C=C(c2ccccc2)CC1` the growth inhibition [1] was 44%, the inhibition [2] was 57% (active) and the inhibition [3] was -1%. The growth inhibition [4] was 97% (active), the outcome [5] was “inactive” and the outcome [6] was “inactive”. For the same compound, the outcome [7] was “inactive” and the outcome [8] was “inactive”.

For `COc1ccc2nccc([C@@H](O)CN3CCC(NCCOc4ccc(F)cc4[N+](=O)[O-])CC3)c2c1`, the growth inhibition [1] was 92% (active), the inhibition [2] was 8% and the inhibition [3] was -1%. For the same compound, the growth inhibition [4] was 99% (active), the outcome [5] was “inactive” and the outcome [6] was “inactive”. For the same compound, the outcome [7] was “inactive” and the outcome [8] was “inactive”.

In the case of `Cc1cc(CN2CC[C@H](NC(=O)c3ccc(Cl)c(Cl)c3)C2)ccc1OC1CCN(Cc2ccccc2)CC1`, the growth inhibition [1] was 29%, the inhibition [2] was 59% (active) and the inhibition [3] was -2%. For the same compound, the growth inhibition [4] was 98% (active), the outcome [5] was “inactive” and the outcome [6] was “inactive”. For the same compound, the outcome [7] was “inactive” and the outcome [8] was “inactive”.

For `O=C(Nc1ccc(-c2ccccc2)cc1)Nc1cccc(Cn2nc(Cl)c(N3CCNCC3)cc2=O)c1`, the growth inhibition [1] was 79% (active), the inhibition [2] was 15% and the inhibition [3] was -2%. For the same compound, the growth inhibition [4] was 102% (active), the outcome [5] was “inactive” and the outcome [6] was “inactive”. The outcome [7] was “inactive” and the outcome [8] was “inactive”.

In the case of `Cc1ccc(O)cc1Nc1ccnc2ccc(-c3cccc(CNCCN(C)C)c3)cc12`, the growth inhibition [1] was 46%, the inhibition [2] was -7% and the inhibition [3] was -3%. For the same compound, the growth inhibition [4] was 100% (active), the outcome [5] was “inactive” and the outcome [6] was “inactive”. For the same compound, the outcome [7] was “inactive” and the outcome [8] was “inactive”.

For `NC(=O)c1ccccc1OCC(=O)Nc1ccc(-c2cccc(-c3nc4ccc(C(F)(F)F)cc4[nH]3)c2)cc1`, the growth inhibition [1] was 11%, the inhibition [2] was 51% (active) and the inhibition [3] was -8%. For the same compound, the growth inhibition [4] was 100% (active), the outcome [5] was “inactive” and the outcome [6] was “inactive”. For the same compound, the outcome [7] was “inactive” and the outcome [8] was “inactive”.

For `CC1(C)N=C(N)N=C(N)N1c1ccc(Br)cc1`, the growth inhibition [1] was 4%, the inhibition [2] was 52% (active) and the inhibition [3] was 0%. For the same compound, the growth inhibition [4] was 94% (active), the outcome [5] was “inactive” and the outcome [6] was “inactive”. The outcome [7] was “inactive” and the outcome [8] was “inactive”.

With `CCN(CC)CCNc1ccnc2c3ccccc3n(C)c12` the growth inhibition [1] was 99% (active), the inhibition [2] was 14% and the inhibition [3] was -4%. The growth inhibition [4] was 101% (active), the outcome [5] was “inactive” and the outcome [6] was “inactive”. For the same compound, the outcome [7] was “inactive” and the outcome [8] was “inactive”.

With `CC(C)NCc1ccc(-c2cccc(NC(=O)c3cccc(Cl)c3)c2)cc1` the growth inhibition [1] was 87% (active), the inhibition [2] was 24% and the inhibition [3] was 1%. The growth inhibition [4] was 100% (active), the outcome [5] was “inactive” and the outcome [6] was “inactive”. For the same compound, the outcome [7] was “inactive” and the outcome [8] was “inactive”.

In the case of `O=C(Cc1cnc[nH]1)Nc1ccc(-c2ccc(-c3nc4ccc(C(F)(F)F)cc4[nH]3)s2)cc1`, the growth inhibition [1] was 99% (active), the inhibition [2] was 48% and the inhibition [3] was 0%. The growth inhibition [4] was 101% (active), the outcome [5] was “inactive” and the outcome [6] was “inactive”. For the same compound, the outcome [7] was “inactive” and the outcome [8] was “inactive”.

For `O=C(CN1CCN(C(=O)c2ccco2)CC1)Nc1ccccc1Br`, the growth inhibition [1] was 96% (active), the inhibition [2] was 15% and the inhibition [3] was -4%. The growth inhibition [4] was 97% (active), the outcome [5] was “inactive” and the outcome [6] was “inactive”. The outcome [7] was “inactive” and the outcome [8] was “inactive”.

In the case of `COc1ccc(CNC2Cc3ccccc3C2)cc1-c1ccc(S(=O)(=O)NCCc2ccccn2)s1`, the growth inhibition [1] was 22%, the inhibition [2] was 11% and the inhibition [3] was 0%. For the same compound, the growth inhibition [4] was 92% (active), the outcome [5] was “inactive” and the outcome [6] was “inactive”. The outcome [7] was “inactive” and the outcome [8] was “inactive”.

In the case of `CS(=O)(=O)NCCCNCc1cccc(-c2ccc(-c3nc4ccc(C(F)(F)F)cc4[nH]3)cc2)c1`, the growth inhibition [1] was 85% (active), the inhibition [2] was 17% and the inhibition [3] was -4%. For the same compound, the growth inhibition [4] was 100% (active), the outcome [5] was “inactive” and the outcome [6] was “inactive”. For the same compound, the outcome [7] was “inactive” and the outcome [8] was “inactive”.

`COc1cccc(C2CCN(CCN3CCC(CNC(=O)c4ccc(-c5ccc(C(F)(F)F)cc5)cc4)CC3)CC2)c1` gave a growth inhibition [1] of 42%, an inhibition [2] of 41% and an inhibition [3] of -2%. For the same compound, the growth inhibition [4] was 100% (active), the outcome [5] was “inactive” and the outcome [6] was “inactive”. The outcome [7] was “inactive” and the outcome [8] was “inactive”.

`CN1CCC(c2ccc(NC(=O)c3ccc(-c4cccc(C(F)(F)F)c4)o3)cc2)CC1` gave a growth inhibition [1] of 23%, an inhibition [2] of 23% and an inhibition [3] of -3%. The growth inhibition [4] was 86% (active), the outcome [5] was “inactive” and the outcome [6] was “inactive”. The outcome [7] was “inactive” and the outcome [8] was “inactive”.
